Here are results for 40 compounds from PubChem BioAssay (EPA / NIEHS).

The AC50 is the concentration giving half of the maximal activity seen.

Activity calls are given as the source filed them. Rule for the calls: active = hit-call score of the fitted dose curve at least 0.9, where 1 is the maximum; inactive = score below 0.9.

This assay in a line: APR_HepG2_MicrotubuleCSK_24hr: Apredica 24-hour HepG2 Assay for Microtubule CSK Stabilty (AID 2282909). The note with it: HepG2 microtubule cytoskeleton imaging, actives raise or lower the signal. The protocol: APR_HepG2_24hr is a cell-based, multiplexed-readout assay that uses HepG2, a human liver cell line, with measurements taken at 24 hours after chemical dosing in a 384-well plate.APR_HepG2_MicrotubuleCSK_24hr is one of 10 assay component(s) measured or calculated from the APR_HepG2_24hr assay. It is designed to make measurements of protein conformation, a form of conformation reporter, as detected with fluorescence intensity signals by HCS Fluorescent Imaging technology.Data from the assay component APR_HepG2_MicrotubuleCSK_24hr was analyzed into 1 assay endpoint. This assay endpoint, APR_HepG2_MicrotubuleCSK_24hr, was analyzed with bidirectional fitting relative to DMSO as the negative control and baseline of activity. Using a type of conformation reporter, measures of protein for gain or loss-of-signal activity can be used to understand the signaling at the cellular-level. Furthermore, this assay endpoint can be referred to as a primary readout, because this assay has produced multiple assay endpoints where this one serves a signaling function. To generalize the intended target to other relatable targets, this assay endpoint is annotated to the cell morphology intended target family, where the subfamily is cell conformation.
Cells were treated with dimethyl sulfoxide (DMSO) as a solvent control at a final concentration of 0.5% v/v or with compounds in DMSO with a resulting final DMSO concentration of 0.5% v/v. Compound treatment was done at concentrations of 0.39, 0.78, 1.56, 3.12, 6.24, 12.5, 25, 50, 100, and 200 uM in duplicate on each plate. Cells were treated with compounds for 1, 24, or 72 hr. Carbonyl […] m-chloro-phenylhydrazone (CCCP) and taxol were used as positive controls for mitochondrial function and cytoskeletal stability, respectively; DMSO served as the negative control for this experiment. Cells were fixed by the direct addition of 50 uL formaldehyde in Hank's Balanced Salt Solution (HBSS) to a final concentration of 3.7%. After incubation in the fixation medium for 30 min at room temperature (293-298 K), cells were rinsed twice with HBSS and treated with cell permeabilization buffer (16 uL of 0.5% Triton X-100) for 10 min at room temperature (293-298 K) before labeling. For mitochondrial membrane potential and mitochondrial measurements, pre-fixed cells were incubated with 50 uL of MitoTracker Red CMXRos (Invitrogen) at a concentration of 250 nM for 30 min before fixation. In the remaining cases, post-fixed cells were labeled by incubation with a multiplexed mixture of primary antibodies in HBSS for 60 min at room temperature (293-298 K) to detect immunoreactivity of c-Jun (1:500), phospho-histone H3 (1:100), phospho-histone H2A.x (1:200), p53 (1:400), alpha-tubulin (1:200) and Hoechst 33342 (2 ug/mL). Cells were labeled for multiplexed imaging on two separate plates: a) Hoechst 33342, MitoTracker Red, phospho-histone H3, and alpha-tubulin, and b) Hoechst 33342, phospho-histone H2A.x, and c-Jun. A final rinse with HBSS (50 uL) was performed before analysis. The primary and secondary antibodies for the proteins were phospho-histone H3 (rabbit anti-phospho-histone H3 and FITC-donkey anti-rabbit IgG), phospho-histone H2A.x (mouse anti-phospho-histone H2A.x and FITC-donkey anti-mouse IgG), c-Jun (rabbit anti-phospho-c-Jun and Cy3-donkey anti-rabbit IgG), p53 (sheep anti-p53 and Cy5-donkey anti-sheep IgG), alpha-tubulin (mouse anti-alpha-tubulin and Cy5-donkey anti-mouse IgG). These antibodies are available as the CellCiphr HepG2 assay kit (Millipore).Digital images of each well were captured using a Cellomics ArrayScan VTI (Thermo Scientific Cellomics) (0.8 NA objective, 0.63x optical coupler, and XF-93 filter set) at 20x magnification. The images were acquired using the autofocus feature of the ArrayScan instrument, which entails the following steps. First, the camera focuses on channel 1 (Hoechst 33342), where nuclei are identified. Second, a Z offset of 1 um is used for capturing mitochondria (MitoTracker Red). […]
As to `OC[C@H]1O[C@@](CO)(O[C@H]2O[C@H](CO)[C@@H](O)[C@H](O)[C@H]2O)[C@@H](O)[C@@H]1O`, the compound was called inactive.
Still for that read-out and setting: the result for `CCCCCCCCN(C)C` reads “inactive”.
Same read-out and setting: with `O=S(=O)(O)c1ccc(N=Nc2c(O)ccc3cc(S(=O)(=O)O)ccc23)cc1` the entry was “inactive”.
The same measure, in the same setting: with `C=CN1CCCC1=O` the entry was “inactive”.
For `Cc1nccn1-c1ccc(Sc2cccc(C3(C(N)=O)CCOCC3)c2)cc1`, the compound was called inactive.
The same measure, in the same setting: the result for `O=C(O)[C@H](O)[C@@H](O)C(=O)O` reads “inactive”; that for `OC(Cn1cncn1)(Cn1cncn1)c1ccc(F)cc1F`, “inactive”; that for `C[C@]12C=CC(=O)C=C1CC[C@H]1[C@@H]3C[C@@H](O)[C@](O)(C(=O)CO)[C@@]3(C)C[C@H](O)[C@@]12F`, “inactive”.
Same read-out and setting: the result for `CC[C@H](C)C(=O)O[C@H]1C[C@H](O)C=C2C=C[C@H](C)[C@H](CC[C@@H](O)C[C@@H](O)CC(=O)O)[C@H]21` reads “inactive”; that for `C=CCc1cc(S(=O)(=O)c2ccc(O)c(CC=C)c2)ccc1O`, “inactive”; that for `CC(C)CC(C)O` (stereo not given), “inactive”.
Take `O=C(O)c1cccc(C(=O)O)c1`: the outcome was inactive.
On the same count and under the same terms, with `CC(C)CCCCCCOC(=O)C1CCCCC1C(=O)OCCCCCCC(C)C` (stereo not given) the entry was “inactive”.
Regarding `CCCCCCCCCCCCCCO`, the AC50 was 107 µM (active).
With `CCCCC(CC)C(=O)OCCOCCOCCOC(=O)C(CC)CCCC` (stereo not given), the compound was called inactive.
For the compound `OCc1ccccc1`, the call was inactive.
As to `NC(=O)N1c2ccccc2C=Cc2ccccc21`, the outcome was inactive.
Same read-out and setting: with `NNC(=O)c1ccncc1` the entry was “inactive”; with `O=C(NO)C1(NS(=O)(=O)c2ccc(Oc3ccc(F)cc3)cc2)CCOCC1`, “inactive”; with `O=S1(=O)CCCO1`, “inactive”.
For the compound `CCc1ccc(O)c(C(C)(C)C)c1`, the AC50 is 80.7 µM (active).
As to `CCCCCCCCCCCCCCCCOS(=O)(=O)O`, the compound was classed as inactive.
In the case of `NC(=O)NN=Cc1ccc([N+](=O)[O-])o1`, the call was inactive.
Still for that read-out and setting: the result for `Cc1ccc(S(=O)(=O)NC(=O)NN2CCCCCC2)cc1` reads “inactive”.
On the same count and under the same terms, with `CCCCN1C(=O)[C@@H]([C@H](O)C2CCCCC2)NC(=O)C12CCN(Cc1ccc(Oc3ccc(C(=O)O)cc3)cc1)CC2` the entry was “inactive”; with `OC(CCl)CCl`, “inactive”.
Still for that read-out and setting: the result for `CC(C)C(=O)Nc1ccc([N+](=O)[O-])c(C(F)(F)F)c1` reads “inactive”; that for `c1ccc2ncccc2c1`, “inactive”.
In the case of `c1ccc2cc3ccccc3cc2c1`, the call was inactive.
Same read-out and setting: the result for `O=C(O)c1cccc(C[C@@H]2COc3ccc(OCc4nc5cc(F)ccc5s4)cc3[C@@H]2O)c1` reads “inactive”; that for `Cn1c(=O)c2[nH]cnc2n(C)c1=O`, “inactive”.
Same read-out and setting: with `COS(C)(=O)=O` the entry was “inactive”; with `CCCCOC(=O)c1ccccc1`, “inactive”.
On the same count and under the same terms, with `OC[C@H]1O[C@@H]2O[C@H]3[C@H](O)[C@@H](O)[C@@H](O[C@H]4[C@H](O)[C@@H](O)[C@@H](O[C@H]5[C@H](O)[C@@H](O)[C@@H](O[C@H]6[C@H](O)[C@@H](O)[C@@H](O[C@H]7[C@H](O)[C@@H](O)[C@@H](O[C@H]1[C@H](O)[C@H]2O)O[C@@H]7CO)O[C@@H]6CO)O[C@@H]5CO)O[C@@H]4CO)O[C@@H]3CO` the entry was “inactive”; with `C[C@@H](Oc1ccc(CNC(=O)c2cccnc2Oc2ccc3c(c2)OCO3)c(F)c1)C(=O)O`, “inactive”.
Regarding `CCCCCOC(C)=O`, the compound was called inactive.
On the same count and under the same terms, with `Cc1nc(-c2ccccn2)ncc1C(=O)Nn1cc(C)c2cc(F)ccc21` the entry was “inactive”; with `CNC(C)=O`, “inactive”.
On to `CCCCCCCCCC`, for which the call was inactive.
Still for that read-out and setting: the result for `COCc1nnc(-c2ccc[n+]([O-])c2)n1-c1c(Cl)c(Cl)cc2[nH]c(=O)c(=O)[nH]c12` reads “inactive”.
